Rows were chosen to be rich in hits. Some 2.2% of all compounds tested hit in one or more screens of this group.
TDP-43 yeast inh: inhibitors of TDP-43 toxicity in yeast; Potency, µM (highest dose often 46.1 µM), inactives show top-dose growth rescue (activation), most hits filed as activators; 410,000 tested, 1.8% active; AID 652104; TDP-43 expressing yeast growth rescue, BacTiter-Glo, 24 h; further: % of control where 0% means no effect; nearly all actives have a fitted effect of over 50% in size
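Yeast cells expressing TDP-43 under galactose induction are exposed to compounds for 24 hr at 30 deg C. BacTiter-Glo luminescence measures growth, so protective compounds score as activators.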
Mito fusion yeast: blocks mitochondrial division or promotes mitochondrial fusion; 320,000 tested, 0.23% active; S. cerevisiae fusion-defective mutant growth rescue, CellTiterGlo 48 h; Potency, µM (doses to about 46.1 µM), for the others: at the highest dose growth rescue (activation), usual class: activators; AID 485298; further: % of control where 0% means no effect; nearly all actives have a fitted effect of over 45% in size
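Yeast fusion mutant, YPEG (non-fermentable carbon), compound, 48 h at 37C non-permissive; CellTiterGlo added, 10 min RT, luminescence read. Rescued growth = division inhibition.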
Abeta rescue: compounds reversing amyloid beta toxicity in yeast; yeast expressing A-beta42, growth rescue, OD600, 48 h; response scale: 0% DMSO, 100% iron-clioquinol control; Potency, µM (highest dose often 46.1 µM), most hits filed as activators; 410,000 tested, 0.063% active; further: nearly all actives have a fitted effect of over 55% in size
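Yeast A-beta toxicity model in growth medium with pinned compounds, 48 h at 30 C; growth read as absorbance at 600 nm. Normalized to FeCl3/clioquinol equimolar mix (positive) and DMSO (negative).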
FUS yeast rescue: FUS proteinopathy suppression in yeast; S. cerevisiae FUS-expressing, growth rescue, OD600, 24 h; Potency, µM (doses to about 76.6 µM), actives largely listed as activators; 390,000 tested, 0.24% active; AID 1347120;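 further: plate controls were DMSO vehicle for no effect and reference control for full effect; nearly all actives have a fitted effect of over 55% in size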
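Toxicity suppression screen in FUS-yeast. Cells induced with 2% galactose, starting OD 0.005, treated 24hr at 30C with compounds at multiple final concentrations; growth by OD600.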
aSyn yeast inh: alpha-synuclein toxicity inhibition in yeast. AID 652106. Yeast expressing alpha-synuclein, growth rescue, BacTiter-Glo, 24 h. Potency, µM (doses to about 46.1 µM), inactives show top-dose growth rescue (activation), usual class: activators. 370,000 tested, 0.14% active; further: % of control where 0% means no effect; nearly all actives have a fitted effect of over 65% in size
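Rescue of yeast growth: cells expressing toxic alpha-synuclein, induced in galactose at OD600 0.02, incubated with compound 24 h at 30 C. ATP luminescence quantified growth; inhibitors of toxicity appear as activators.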
An asterisk follows results filed as active; i = inactive; ? = inconclusive; nt = no result given; [ ] = another dose, or the depositor's remark. The call rests on the fitted dose curve; in most records, active means well fitted curve in the direction sought with a large enough effect; inconclusive means small, poorly fitted or top-dose-only effect, or another doubt; inactive means no such curve, though single readings can be large; an effect the other way counts as inactive or inconclusive. Potency means the concentration at half of the fitted maximal effect.

SMILES | TDP-43 yeast inh | Mito fusion yeast | Abeta rescue | FUS yeast rescue | aSyn yeast inh
O=CNc1cc(-c2cccc(F)c2)cn2c(-c3ccc(F)c(Cl)c3)cnc12 | 16µM* | nt | i | i | -6%
Cc1nn(-c2ccccc2)c(Cl)c1CN(C(=O)CCl)c1cccc2ccccc12 | 18µM* | ? | i | i | 9%
COC(=O)c1cc(C(=O)c2cccc(Cl)c2Cl)cn1C | 18µM* | 4% | i | i | 13%
COC(=O)[C@]12CCCCC=C1N(Cc1ccc(Cl)cc1Cl)C(=O)[C@H](CC(=O)N1CCOCC1)C2 | 18µM* | nt | i | ? | 29%
O=C(O)CCC1OC(=O)C(O)=C1c1ccccc1 (stereo not drawn) | 19% | 11% | i | i | 2%
CCCc1cc(C(=O)NC(C)C2CCCO2)cs1 (stereo not drawn) | 15% | -1% | i | i | 6%
C#CCNC(=O)C[C@@H]1C[C@@]2(C(=O)OCC)CCCC=C2N(CCCCCCCC)C1=O | 13µM* | nt | i | 10µM* | ?
COCc1ccccc1C1=CC(=O)C[C@H](c2ccc(OC)cc2)C1 | 11µM* | 3% | i | i | 9%
CCOC(=O)CC[C@H]1CC[C@]2(CCCN(C(=O)C3CCCC3)C2)O1 | nt | nt | nt | i | nt
COc1ccc(Cl)cc1NC(=O)C1CC(c2ccccc2Cl)=NO1 (stereo not drawn) | 9% | nt | i | i | -2%
CC(C)(C)c1ccc(S(=O)(=O)NC(=O)C2(C)CCN2C(=O)C2(c3ccccc3)CC2)cc1 (stereo not drawn) | 18µM* | nt | i | i | 7%
Oc1ccccc1-c1cc(-c2cccc(F)c2)n[nH]1 | 3.2µM* | 2% | i | i | 2%
O=S(=O)(NCC(c1ccccc1)N1CCc2ccccc21)c1ccc(Cl)cc1 (stereo not drawn) | 11% | nt | i | ? | nt
COc1ccc2nc(N3CCN(C(=O)C4COc5ccccc5O4)CC3)sc2c1 (stereo not drawn) | ? | 21% | i | i | 21%
O=C(Nc1ccc2c(c1)OCO2)O[C@@H]1CC[C@@]23CCCN2C(=O)CCC[C@H]3C1 | nt | nt | nt | i | nt
CC(C)(C)c1csc(NC(=O)c2cccs2)n1 | 16µM* | 13% | i | i | -13%
Clc1ccccc1-c1nn2c(-c3ccccn3)nnc2s1 | 13µM* | -2% | i | i | -12%
O=C(NC1CCCCN(Cc2cccc(C(F)(F)F)c2)C1=O)c1ccc(Cl)c(Cl)c1 (stereo not drawn) | nt | nt | nt | i | nt
CCCCc1ccc(NC(=O)CC(C)=O)cc1 | 6% | 7% | i | i | 9%
COC(=O)c1ccc(C2Nc3ccc(/C(C)=N/NC(=O)C(OC)c4ccccc4)cc3C3C=CCC32)cc1 (stereo not drawn) | -1% | -2% | i | 4.5µM* | 1%
Brc1ccc(Cn2c(-c3cncs3)nc3ccccc32)cc1 | ? | 11% | i | i | 1%
CC1(OC(=O)C2CCCC2)C(=O)C=C2C=C(c3ccsc3)N(C3CCCCC3)C=C2C1=O (stereo not drawn) | 10µM* | -11% | i | i | -16%
COc1cc(C(O)P(=O)(OC2CCCCC2)c2ccc(N(C)C)cc2)cc(OC)c1OC (stereo not drawn) | 8% | -4% | i | i | 4%
CCCC1CC(C)(c2csc(Nc3ccc(OCC)cc3)n2)OC1=O (stereo not drawn) | 18µM* | 19% | i | i | 19%
O=C(Nc1ccc2ccccc2c1)c1ccc(Br)o1 | 20µM* | 2% | i | i | -4%
CCOC(=O)C(Cc1ccnnc1)=NO | 0% | nt | i | i | -2%
O=C(O)c1ccc2c(c1)C(=O)N([C@H](Cc1ccc(-c3ccccc3)cc1)C(=O)O)C2=O | nt | 1% | nt | nt | nt
C[C@@H](c1ccccc1)N1C[C@H](COCc2ccccc2)Oc2cc(N3CCC[C@H]3C(N)=O)ccc2S1(=O)=O | 9% | nt | i | ? | 19%
CCc1ccc2oc(-c3cc(N)ccc3Cl)nc2c1 | 18µM* | 6% | i | i | 3%
